The panel holds about 83,000 compounds, 20% with a hit somewhere; the sample as a whole holds those more often.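 Cell lines were cultured in 96-well plates, exposed to a single compound concentration, and assessed for percent growth 48 hours later.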 Values without a mark were called inactive. The source made the active and inactive calls. How the source made its calls: active means growth percent below 10; inactive means the rest.
Each molecule was assayed on HL-60(TB) leukemia (assay: NCI-60 one-dose screen, 48 h (100 = growth as untreated, 0 = no growth, -100 = all killed)). Settings: 10 µM unless noted.

First: Cc1ccc2nc(NC(=O)CSc3nc(Nc4ccc([N+](=O)[O-])cc4)c(C#N)c(-c4ccccc4)n3)sc2c1
Second: COc1ccc(-n2ncc3c4nc(OC)c(S(=O)(=O)c5ccccc5)cc4ccc32)cc1
The growth of the first is lower: 95.2% for the first, 107% for the second.

Compared with NC(N)=NS(=O)(=O)c1ccc(NC2=C(I)C(=O)c3ncccc3C2=O)cc1, O=C1c2cc(S(=O)(=O)O)ccc2C(=O)c2c1cccc2[N+](=O)[O-] is higher in growth: 99.2% for the first, 101% for the second.

First: O=C(Cc1n[nH]c(=O)c2ccccc12)OCc1c(Cl)cccc1Cl
Second: C=CCc1c(O)c(C(=O)/C=C/c2ccccc2)c(OC)c2ccoc12
The growth of the first is lower: 33.7% for the first, 36.3% for the second.

Going from O=C(NO)c1ccc(Cn2c(=O)n(CCc3ccccc3)c(=O)c3ccccc32)cc1 to C(=N\Nc1nnc2n1N=C(c1ccccc1)CS2)/c1ccc(OCc2ccccc2)cc1, the growth rises from 36.2% to 97.6%.

Going from CCCCCCN1C(=O)/C(=c2\sc3n(c2=O)C2C(NN=3)N(CC)C(=O)N2CC)c2ccccc21 (stereo unspecified) to CC(C)(C)c1nn(-c2ccccc2)c2c1C(=O)CSC(c1ccc3c(c1)OCO3)N2 (stereo unspecified), the growth rises from 42.2% to 89.5%.

First: CNC(=S)NC(C)(C)C
Second: CC(C)NCC(O)COc1ccc(CC(N)=O)cc1 (stereo unspecified)
The growth of the first is lower: 92.6% for the first, 101% for the second.

Going from O=C(/C=C/c1ccccc1)c1cccs1 to OC(c1ccccc1)(c1ccccc1)c1ccccc1-c1ccccc1, the growth falls from 102% to 82%.

Going from CCN(CC)c1ccc(CNc2ccnc3ccccc23)cc1 to CCN(CC)c1ccc(C(=N)c2ccc(N(C)C)cc2)cc1, the growth falls from 33.6% to 11.1%.

Going from CCOc1cc(/C=C/C(=O)CC(=O)/C=C/c2ccc(OC(=O)CNc3nc4ccc(OC)cc4s3)c(OCC)c2)ccc1OC(=O)CNc1nc2ccc(OC)cc2s1 to CCN(CC)CCCC(Cc1ccccc1)Nc1c2ccc(Cl)cc2nc2ccc(OC)cc12 (stereo unspecified), the growth falls from 21.5% to 19.5%.

Compared with COc1ccc2cc(-c3nc4ccccc4[nH]3)c(=O)oc2c1, O=c1c2ccccc2[nH]n1Cc1ccc2c(c1)OCO2 is higher in growth: 81.2% for the first, 98.4% for the second.

Compared with CC(=O)Oc1csc(N(C(C)=O)c2cc(C(=O)O)cc(C(=O)O)c2)n1, CN(Cc1cnc2nc(N)nc(N)c2n1)c1ccc(C(=O)NC(CCC(=O)O)C(=O)O)cc1Br (stereo unspecified) is lower in growth: 113% for the first, 45.2% for the second.

First: O=S(=O)(NCCCNc1nccc(-c2c(-c3ccc(F)c(O)c3)nc3sccn23)n1)c1ccc(Cl)cc1
Second: CC(C)c1cc(C(C)C)c(S(=O)(=O)Oc2ccc(NC(=O)c3ccc(Cl)cc3)cc2)c(C(C)C)c1
The growth of the first is higher: 83.1% for the first, 16.9% for the second.

Compared with CC(=O)c1nn(-c2ccccc2)/c(=N\N=C\c2coc3ccc(F)cc3c2=O)s1, COc1ccc(/C(C)=C(\c2ccc(Cl)cc2)c2ccc(OCCN3CCCCC3)cc2)cc1 is lower in growth: 105% for the first, 32.8% for the second.

For NC(=O)c1cc(Cl)ccc1NC(=O)/C=C/c1ccccc1, the growth was -30.8% (active).
COC(=O)c1c2c(c(C)[n+]([O-])c1C)C(=O)C=C(NCc1ccc(F)c(Cl)c1)C2=O was tested, and the growth was -28.9% (active).
With CCCCCCCCCCCCCCCCCCOc1ccccc1CC(=O)OCC[N+](CC)(CC)CC the growth was -20.7% (active).
For COc1ncc2cc1NS(=O)(=O)c1cccc(c1)C(=O)NCC1=CC=C(S1)c1ncnc3c1SC2=C3C, the growth was -10.8% (active).
CC(C)C1=NOC(=O)C1=Cc1cn(-c2ccccc2)nc1-c1cccc([N+](=O)[O-])c1 was tested, and the growth was -4.77% (active).
With COc1cc(/C=C/c2cc(/C=C/c3ccc(O)c(OC)c3)n(C(=O)Nc3ccc(C)cc3C)n2)ccc1O the growth was -30.4% (active).
With CO[C@H](C(=O)N[C@@H](CCCCNC(=O)OCc1ccccc1)C(=O)OC(C)(C)C)[C@@H]1Cc2cc3cc(OC4CC(OC5CC(O)C(O)C(C)O5)C(O)C(C)O4)c(C)c(O)c3c(O)c2C(=O)[C@H]1OC1CC(OC2CC(OC3CC(C)(O)C(O)C(C)O3)C(O)C(C)O2)C(O)C(C)O1 (stereo partly specified) the growth was -0.249% (active).
With C=C1C(=O)O[C@H]2[C@H]1CC/C(COC(=O)/C=C\C(=O)NCc1ccc(Cn3c(=O)sn(CCCl)c3=O)cc1)=C\CC[C@@]1(C)O[C@@H]21 the growth was -19.4% (active).
In the case of COc1cc2c(=O)n(CCN(C)C)c3c4cc5c(cc4ccc3c2cc1OC)OCO5, the growth is reported as 8.03% (active).
In the case of CN(C)CCNC(=O)c1cc2c3cc(Cl)ccc3[nH]c2c2ncccc12, the growth is reported as -64.8% (active).

— PubChem BioAssay (NCI)
